# cardiac RTF act: cardiac RTF calcium sensitization | P19429+P45379 | IANBD-labeled TnC RTF fluorescence at EC20 calcium; 0% EC20 calcium, 100% full calcium | activation, % at 7.2 µM | actives 0.24% (n = 340,000);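 active means activation above the mean over all tested compounds plus 3 SD, cut at about 30% in these data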;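 further: rise in fluorescence read as greater calcium sensitivity of cardiac thin filaments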
# ANO1 activ: mouse TMEM16A channel activation, primary screen. Q8BHY3. HEK293 TMEM16A/YFP-H148Q/I152L, iodide quench fluorescence; active compounds read low. B-score at 10 µM. actives 0.3% (n = 340,000). AID 623877;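 active means fluorescence-ratio B-score plate-corrected deviation score at least 3 library SD below zero, with starting fluorescence score within 5 deviations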;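 further: channel opened by trigger with iodide after compound preincubation; score built on the fluorescence ratio of max minus min over baseline; more negative score means more quench and so TMEM16A activation or potentiation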
# RTF Ca sens inh: cardiac RTF calcium desensitization | IANBD-labeled cardiac RTF, Ca2+ fluorescence | inhibition, % at 7.15 µM | actives 0.12% (n = 340,000);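 active means inhibition above the mean inhibition of all tested compounds plus 3 SD, cut at about 17% in these data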;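 further: assay run at fixed EC70 calcium of 1.6 mM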
# CRFR2-BP antag: CRF-BP/CRF-R2 complex antagonism. AID 588475. inhibition, % at 11.8 µM. HEK293 CRF-R2/CRF-BP, CRF-induced calcium fluorescence. actives 0.59% (n = 350,000);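 active means inhibition of the ligand-induced calcium signal above about 50% at the single tested concentration, limit read from the data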
# CRFBP-R2 agonist: agonists of human CRF-binding protein/CRF-R2 receptor complex. HEK293 CRF-R2/CRF-BP, calcium dye fluorescence (FLIPR); percent of saturating CRF peptide response. activation, % at 13.2 µM. actives 0.46% (n = 350,000). AID 588473;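 active means activation of at least 50%, plus an integration ratio under a set limit after plate pattern correction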;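 further: plate controls were neutral control wells without compound for no effect and CRF at EC100 for full effect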
# ANO1 block: mouse TMEM16A channel inhibition, primary screen; AID 588511; HEK293 TMEM16A/YFP iodide influx fluorescence, ionomycin; normalized B-score (activity score, 25-100; higher = stronger inhibition) at 10 µM; actives 1.2% (n = 310,000);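 active means ratio plate-corrected score three or more library SD toward inhibition, starting fluorescence score within five deviations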;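 further: score derived from kinetic fluorescence span divided by baseline fluorescence per well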
# TMEM16A reconf: reconfirmed blocker of mouse TMEM16A calcium-activated chloride channel. inhibition, % at 10 µM. HEK293 TMEM16A/YFP-H148Q, iodide quench fluorescence; ionomycin added to raise cell calcium. shares compounds with ANO1 block. AID 652189. actives 39% (n = 2,300);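 active means mean duplicate percent inhibition, scaled so buffer wells are 0 and the reference blocker 100, over three buffer SD above buffer mean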
# HEK293 Ca mobil: calcium mobilization counter-screen hit for TMEM16A inhibitor series; shares compounds with ANO1 block; TMEM16A/YFP HEK293, Fluo4 calcium mobilization; calcium response (% of ionomycin), % at 10 µM; actives 2% (n = 2,300);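 active means duplicate-averaged calcium signal over 20% of the ionomycin maximum, relative to buffer baseline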;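 further: each well's signal is peak minus trough fluorescence divided by its pre-addition baseline; 0% = buffer wells and 100% = ionomycin wells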
# Parental YFP cnt: parental YFP-HEK293 iodide quench counter-screen activity. shares compounds with ANO1 block. ionomycin. YFP ratio F(max-min)/F0 at 10 µM. 2,300 tested, under 10 active. AID 652233;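 active means yellow fluorescent protein signal ratio exceeding the buffer control mean by over 5 SD of those controls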;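 further: ratio is mean of duplicate wells from kinetic YFP trace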
# ClC-1 inh: blocks the rat ClC-1 voltage-dependent chloride channel; 2,300 tested, under 10 active; shares compounds with ANO1 block; AID 652236; ratio percent, % at 10 µM; CHO ClC-1-YFP, iodide influx fluorescence quench; iodide control reads 0, buffer control 100;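 active means duplicate-mean ratio percent above the mean of iodide-only control wells, which defines zero, plus 5 of their SD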;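 further: higher percent means stronger block of ClC-1 iodide influx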
# Target sequence (P35524 whole entry, looked up): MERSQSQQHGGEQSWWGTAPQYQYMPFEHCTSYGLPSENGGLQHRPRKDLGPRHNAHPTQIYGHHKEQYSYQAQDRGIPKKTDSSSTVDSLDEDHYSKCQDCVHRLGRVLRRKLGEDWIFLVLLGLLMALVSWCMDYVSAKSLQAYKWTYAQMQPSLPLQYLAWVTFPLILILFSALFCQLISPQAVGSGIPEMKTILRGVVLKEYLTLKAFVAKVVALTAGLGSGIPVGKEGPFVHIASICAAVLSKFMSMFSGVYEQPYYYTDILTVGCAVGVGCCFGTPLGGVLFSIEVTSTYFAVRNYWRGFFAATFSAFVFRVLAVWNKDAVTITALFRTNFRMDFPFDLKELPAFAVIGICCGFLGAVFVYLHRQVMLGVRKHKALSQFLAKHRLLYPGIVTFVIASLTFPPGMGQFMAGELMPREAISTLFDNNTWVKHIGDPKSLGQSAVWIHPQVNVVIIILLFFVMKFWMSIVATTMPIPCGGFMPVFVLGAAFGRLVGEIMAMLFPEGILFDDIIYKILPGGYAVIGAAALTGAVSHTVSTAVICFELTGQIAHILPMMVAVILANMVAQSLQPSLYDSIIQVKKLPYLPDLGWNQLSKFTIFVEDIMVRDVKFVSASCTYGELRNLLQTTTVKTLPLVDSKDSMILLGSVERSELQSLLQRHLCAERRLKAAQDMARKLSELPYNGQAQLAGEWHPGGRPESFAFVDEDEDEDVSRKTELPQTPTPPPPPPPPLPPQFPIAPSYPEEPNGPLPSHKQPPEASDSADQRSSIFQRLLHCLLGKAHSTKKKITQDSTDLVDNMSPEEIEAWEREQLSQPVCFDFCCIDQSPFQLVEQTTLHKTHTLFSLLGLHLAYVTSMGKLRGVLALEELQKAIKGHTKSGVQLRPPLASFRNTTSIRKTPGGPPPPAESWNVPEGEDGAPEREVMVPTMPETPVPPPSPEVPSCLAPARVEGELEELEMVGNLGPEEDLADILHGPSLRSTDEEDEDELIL
# Active calls of the source: *; i = inactive; nt = no result given. This is a sample that favours compounds with a hit; in the whole collection about 2.4% have one here.
SMILES,cardiac RTF act,ANO1 activ,RTF Ca sens inh,CRFR2-BP antag,CRFBP-R2 agonist,ANO1 block,TMEM16A reconf,HEK293 Ca mobil,Parental YFP cnt,ClC-1 inh
COCCSc1nnc(NC(=O)C2CC(=O)N(CCc3ccc(F)cc3)C2)s1 (configuration not stated),-1.0,i,-10.7,13.7,-0.8,i,nt,nt,nt,nt
CCc1nc2ccc(C(=O)NC3CCC(C)CC3)cc2nc1CC (configuration not stated),-1.4,i,-2.6,4.8,-1.0,i,nt,nt,nt,nt
Cc1cccc(NC(=O)c2ccc(C(=O)c3ccccc3)cc2)n1,17.4,i,-6.0,-6.6,0.5,100*,47.0%*,i,-0.951,-18.5
O=C(CN1CCC(C(=O)c2ccc(F)cc2)CC1)Nc1ccc(F)cc1,2.6,i,-6.4,1.9,-0.5,100*,i,i,-1.02,-7.5
O=C(CNC(=O)c1ccc(Br)cc1)NC1=NCCS1,-3.4,i,5.4,-4.8,-0.6,25*,i,i,-1.17,-5.0
Cc1ccc(NS(=O)(=O)c2ccc(C(=O)N3CC(C)CC(C)C3)cc2)cc1 (configuration not stated),-7.7,-17.3*,-16.1,-50.5,117.2*,100*,79.5%*,40.0%*,-1.06,-7.0
CCOC(=O)c1cc2c(nc1N)CC(C)(CC)OC2 (configuration not stated),-6.5,i,-1.9,-3.3,-0.4,i,i,i,-1.16,-8.5
COc1ccc(NS(=O)(=O)c2ccc3c(c2)Cc2ccccc2-3)cn1,3.0,i,5.2,3.0,-0.2,25*,i,i,-1.51,-3.0
CCn1c(=O)c(C(=O)NNC(=O)c2ccccc2F)c(O)c2ccccc21,-0.1,i,15.9,27.0,99.9*,25*,22.0%*,48.5%*,-1.19,-5.5
CNC(=S)N1N=C(c2ccc(OC)cc2)CC1c1ccccc1Cl (configuration not stated),-2.0,i,2.8,7.6,0.8,25*,45.0%*,i,-0.899,-6.0
CCCc1cc(C(=O)Cc2ccc(C(=O)OCC)o2)c(O)cc1O,8.6,i,-7.9,26.6,-1.3,100*,66.5%*,i,-0.839,-1.0
COc1ccc(-n2cnnc2SCC(=O)NC2CCCCC2)cc1,-3.3,i,-0.1,-1.6,-0.3,nt,nt,nt,nt,nt
COC(=O)c1ccc(NS(=O)(=O)c2ccc(OC)cc2)cc1,-0.2,i,-2.5,-3.9,-3.0,100*,i,i,-1.11,-14.0
CCCc1cc(=O)n2[nH]cc(-c3ccc(Cl)cc3)c2n1,4.0,i,-5.5,10.8,-0.6,100*,i,i,-0.927,-13.5
O=C(Nc1cccnc1)c1ccc(Cl)c(S(=O)(=O)N2CCCCCC2)c1,-3.5,i,-5.2,-28.0,-2.5,25*,29.5%*,i,-1.07,-13.5
Cc1ccc2cc(C#N)c(NCCCNC(=O)C3CCCO3)nc2c1 (configuration not stated),2.3,i,-6.5,14.7,-2.1,25*,i,i,-1.02,-7.5
COC(=O)c1ccccc1CSc1nsc(/C=C/N(C)C)c1C#N,-0.8,i,-0.1,-22.5,2.4,25*,19.0%*,i,-0.764,3.5
CC1=CC(C)(C)N(S(=O)(=O)c2ccc(C)cc2)c2ccc(C)cc21,-10.6,i,-2.7,30.4,4.5,25*,i,i,-1.24,-11.5
CNC(=O)c1sc(N2N=C3/C(=C/c4ccccc4)CCCC3C2c2ccccc2)nc1C (configuration not stated),3.4,i,-2.3,-56.3,64.4*,100*,46.0%*,57.5%*,-0.922,-6.5
CCc1ccc(S(=O)(=O)NCc2csc(C)n2)cc1,1.0,i,-3.0,6.2,-2.1,i,nt,nt,nt,nt
COc1ccc2c(c1)-c1nc(/N=C/c3c(O)ccc4ccccc34)sc1CC2,2.8,i,-18.0,9.5,-1.9,nt,nt,nt,nt,nt
c1ccc2c(c1)ncn2CCCOc1ccc2c(c1)CCC2,-2.9,i,-10.6,-13.5,-1.4,100*,i,i,-1.14,-8.5
CC(=O)N1CCN(c2ccc(NCc3ccc(C)cc3)cc2)CC1,2.8,nt,-1.9,-1.5,-0.1,i,nt,nt,nt,nt
COc1ccc(Cn2c(-c3ccc(OC)cc3)nc3c(c(=O)c4ccccc4n3C)c2=O)cc1,nt,nt,nt,nt,nt,i,nt,nt,nt,nt
O=C(NNC(=O)c1ccc([N+](=O)[O-])cc1)c1ccc(Br)cc1,-1.8,i,-2.9,-3.8,-0.1,i,nt,nt,nt,nt
SMILES,cardiac RTF act,ANO1 activ,RTF Ca sens inh,CRFR2-BP antag,CRFBP-R2 agonist,ANO1 block,TMEM16A reconf,HEK293 Ca mobil,Parental YFP cnt,ClC-1 inh
Cc1cc(NC(=O)c2ccc(S(=O)(=O)N3CCOCC3)cc2)nc2c1c(=O)oc1ccccc12,nt,nt,nt,nt,nt,i,nt,nt,nt,nt
Cn1nnnc1SCc1ccc(C(=O)Nc2nccs2)cc1,4.8,i,-9.2,10.0,-2.1,100*,i,i,-1.04,-4.5
CC(=O)Nc1cc2c(cc1C(=O)C(C)C)OCCO2,-2.0,i,-4.3,5.2,-0.7,i,nt,nt,nt,nt
CCc1nc2ccccc2n1CC(O)COCC1CC=CCC1 (configuration not stated),-0.7,i,6.4,-5.8,-0.4,i,nt,nt,nt,nt
COc1ccc(-c2nc3cc(NC(=O)Cc4ccc(OC)c(OC)c4)ccc3o2)cc1,0.6,i,-0.4,0.6,-0.6,100*,i,i,-0.951,-7.5
CC(OC(=O)Cc1ccccc1[N+](=O)[O-])C(=O)NC(=O)NC1CCCCC1 (configuration not stated),-12.0,i,-10.5,4.9,3.2,i,nt,nt,nt,nt
O=C(CS(=O)(=O)c1ccccc1)Nc1nnc(-c2cccs2)o1,-0.5,i,-12.3,0.5,1.7,i,nt,nt,nt,nt
Fc1ccc(Nc2nnc(C(F)(F)F)s2)cc1Cl,-0.1,-6.76*,2.3,14.3,19.8,100*,49.0%*,i,-1.26,-43.0

# High-throughput results deposited in PubChem BioAssay by several laboratories.
